The compounds below were run against Glucocorticoid receptor (Homo sapiens) (UniProt P04150) (assay: GR-GFP Redistribution (AID 450)). Settings: U2OS GR-GFP nuclear translocation, laser cytometry, 2 h; series mostly up to 20.6 µM;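 active = compounds whose dose series gives a full or clear partial fitted curve of increased nuclear translocation; inconclusive = weak partial curve or effect only at the top dose; inactive = no dose-dependent translocation response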.
Potency is read from the fitted curve at half-maximal effect.

Sequence of Glucocorticoid receptor (Homo sapiens) (P04150 whole entry, looked up): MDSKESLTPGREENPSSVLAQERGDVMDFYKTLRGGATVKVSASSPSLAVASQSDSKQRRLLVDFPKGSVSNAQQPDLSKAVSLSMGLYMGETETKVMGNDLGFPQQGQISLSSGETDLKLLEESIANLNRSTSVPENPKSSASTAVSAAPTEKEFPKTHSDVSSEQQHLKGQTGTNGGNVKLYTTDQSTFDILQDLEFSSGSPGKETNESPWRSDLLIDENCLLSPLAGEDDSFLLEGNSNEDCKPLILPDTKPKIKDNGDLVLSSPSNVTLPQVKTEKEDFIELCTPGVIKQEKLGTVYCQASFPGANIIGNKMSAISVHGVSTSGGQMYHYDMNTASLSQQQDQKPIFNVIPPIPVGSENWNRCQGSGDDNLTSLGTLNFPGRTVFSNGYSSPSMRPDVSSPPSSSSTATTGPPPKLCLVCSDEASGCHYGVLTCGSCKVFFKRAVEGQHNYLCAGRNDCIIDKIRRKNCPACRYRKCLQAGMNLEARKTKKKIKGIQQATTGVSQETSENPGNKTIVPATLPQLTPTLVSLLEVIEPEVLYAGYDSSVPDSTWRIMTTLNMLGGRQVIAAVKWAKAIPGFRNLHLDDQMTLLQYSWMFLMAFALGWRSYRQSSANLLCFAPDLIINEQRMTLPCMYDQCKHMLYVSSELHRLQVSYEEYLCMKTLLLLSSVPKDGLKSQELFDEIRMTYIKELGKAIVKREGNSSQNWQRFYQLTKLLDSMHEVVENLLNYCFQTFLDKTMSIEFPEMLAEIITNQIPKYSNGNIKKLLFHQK

Potency, inactive:
N#CC1=C(SCC(=O)c2ccccc2)NC2=C(C(=O)CCC2)C1c1ccco1 (centres undefined) > 20.6 µM
COc1ccc(C(=O)c2sc(NC(C)C)nc2N)cc1OC > 20.6 µM
COc1ccc(-c2nn(C)c(=O)c3ccccc23)cc1NS(C)(=O)=O > 20.6 µM
Cc1ccc(N2C(=O)c3sc4nnc(C)c(=O)n4c3C2=O)cc1 > 20.6 µM
Cc1csc(NC(=O)CSc2nsc(SCC(=O)Nc3nc(C)cs3)c2C#N)n1 > 20.6 µM
COC(=O)c1ccc(C2/C(=C(\O)c3ccc(OC)c(C)c3)C(=O)C(=O)N2c2cc(C)on2)cc1 (centres undefined) > 20.6 µM
OC1(c2cccc(C(F)(F)F)c2)CCN(c2ncnc3c2[nH]c2ccccc23)CC1 > 20.6 µM
N#CC1=C(N)NC(SCc2ccc(Cl)cc2)=C(C#N)C12CCCCC2 > 20.6 µM
COc1ccc(CNc2oc(COc3ccccc3Cl)nc2C#N)cc1 > 20.6 µM
Fc1ccc2[nH]c3c(N4CCN(Cc5ccc6c(c5)OCO6)CC4)ncnc3c2c1 > 20.6 µM
C=CCn1c(SCC(=O)c2ccc(NS(=O)(=O)c3ccccc3)cc2)nnc1-c1cccs1 > 20.6 µM
Cc1ccc2[nH]c3c(N4CCN(Cc5ccccc5)CC4)ncnc3c2c1 > 20.6 µM
Cc1ccc2[nH]c3c(N4CCN(Cc5ccc6c(c5)OCO6)CC4)ncnc3c2c1 > 20.6 µM
N#Cc1nc(-c2ccccc2Cl)oc1N1CCCCC1 > 20.6 µM
Cc1ccc(-n2ncc3c(N4CCN(c5ccccc5)CC4)ncnc32)c(C)c1 > 20.6 µM
CCCCN(CCCC)c1nc2ccccc2nc1C(C#N)C(=O)NCCCOC (centres undefined) > 20.6 µM
Cn1c(NCc2ccco2)nc2c1c(=O)n(Cc1ccc(Cl)c(Cl)c1)c(=O)n2C > 20.6 µM
Cc1ccc(C2C3CN(C(C)C)CC=C3C(C#N)=C(N)C2(C#N)C#N)cc1 (centres undefined) > 20.6 µM
CCOc1cccc(-c2nnc3sc(C4CCCCC4)nn23)c1 > 20.6 µM
N#Cc1nc(-c2cccs2)oc1NCc1ccc2c(c1)OCO2 > 20.6 µM
N#Cc1c(N)nc(SCc2ccccn2)c(C#N)c1-c1cccs1 > 20.6 µM
CC1(C)Cc2c(C#N)c(N3CCN(C(=O)c4ccco4)CC3)nc(Cc3ccccc3)c2CO1 > 20.6 µM
Cn1c(NCC(O)c2ccccc2)nc2c1c(=O)n(Cc1ccc(Cl)c(Cl)c1)c(=O)n2C (centres undefined) > 20.6 µM
CCCCSc1nc(N)c(C#N)c(-c2cccs2)c1C#N > 20.6 µM
CCC(=O)Oc1oc(-c2ccccc2)nc1C=Nc1ccccc1OC > 20.6 µM
Cc1ccccc1N1C(=O)CC(Sc2nnc(-c3ccccc3)o2)C1=O (centres undefined) > 20.6 µM
COc1cccc(C(=O)Nc2ccc(-c3nnc(-c4ccco4)o3)cc2)c1 > 20.6 µM
Cc1oc2cc(O)ccc2c(=O)c1-c1cnn(-c2ccccc2)c1 > 20.6 µM
Cn1c(N2CCN(c3ccccn3)CC2)nc2c1c(=O)n(Cc1ccc(Cl)cc1)c(=O)n2C > 20.6 µM
O=C(Nc1ccc(N2CCN(C(=O)c3ccccc3)CC2)c(Cl)c1)c1ccc(Br)o1 > 20.6 µM
O=C(NCc1ccccn1)c1coc(=O)c(Br)c1 > 20.6 µM
CCc1cc2c(=O)c(-c3nc4ccccc4[nH]3)coc2cc1OC(=O)N1CCOCC1 > 20.6 µM
Nc1nonc1C(=O)NCCN=Cc1cc(Cc2ccccc2)cc(Br)c1O > 20.6 µM
O=c1c(-c2ccc3c(c2)OCCO3)c(C(F)(F)F)oc2cc(O)cc(O)c12 > 20.6 µM
N#C/C(=C\N1CCN(Cc2ccc3c(c2)OCO3)CC1)c1nc2ccccc2s1 > 20.6 µM
COc1ccccc1N=Cc1nc(-c2ccccc2)oc1OC(C)=O > 20.6 µM
Cc1ccc(S(=O)(=O)N2CCN(c3nc(C(C)C)c4c(c3C#N)CC(C)(C)OC4)CC2)cc1 > 20.6 µM
CCCCc1ccc(NC(=O)CSC2=C(C#N)C(c3ccco3)C3=C(CCCC3=O)N2)cc1 (centres undefined) > 20.6 µM
COc1cccc(-c2nc(NC(C)C)c3ccccc3n2)c1O > 20.6 µM
